Rhodamine fluor – qHTS Assay for Spectroscopic Profiling in Rhodamine Spectral Region | 59,000 tested, 0.05% active | AID 594, 2007 | Rhodamine-region fluorescence, 547/598 nm, Tris buffer; active compounds read high | max dye-equivalent concentration, M; in the data active = max dye-equivalent concentration above about 11 nM; inconclusive = between about 1.1 nM and that limit
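qHTS spectral profiling of compounds without any target or enzyme present, in pH 8.0 Tris buffer; plates were read after a 15-minute room-temperature incubation using the rhodamine-region filter set.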
Resorufin fluor – qHTS Assay for Spectroscopic Profiling in Resorufin Spectral Region. 59,000 tested, 0.04% active. max dye-equivalent concentration, M. Compound fluorescence, resorufin region 547/598 nm, buffer; active compounds read high
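Compounds in 100 mM Tris buffer, pH 8.0, incubated 15 min at room temperature, then read with 547 nm excitation and 598 nm emission filters. Fluorescence was converted to dye-equivalent concentration using an on-plate six-point resorufin standard curve.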
Texas Red fluor – qHTS Assay for Spectroscopic Profiling in Texas Red Spectral Region; Compound fluorescence, Texas Red channel, 547/618 nm; active compounds read high; max dye-equivalent concentration, M; 59,000 tested, 0.06% active; in the data active = max dye-equivalent concentration above about 10 nM; inconclusive = between about 1.1 nM and that limit
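Fluorescence at ex 547/em 618 nm, normalized against an on-plate Texas Red standard series to give dye-equivalent concentration per compound concentration. Buffer 100 mM Tris, pH 8.0; 15 min RT incubation before CCD imaging.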
A647 fluor – qHTS Assay for Spectroscopic Profiling in A647 Spectral Region | Compound fluorescence, A647 channel (570/671 nm), Tris buffer | 59,000 tested, under 10 active | max dye-equivalent concentration, M;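 note: values scaled relative to a standard on each plate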
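Compound fluorescence was measured in 100 mM Tris buffer, pH 8.0, after 15 min at room temperature, using 570 nm excitation and 671 nm emission filters. Signal was normalized to a per-plate Alexa 647 standard curve and expressed as dye-equivalent concentration at each compound concentration.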
Fluorescein fluor – qHTS Assay for Spectroscopic Profiling in Fluorescein Spectral Region; Compound autofluorescence, 480/540 nm, fluorescein-equivalent; active compounds read high; max fluorescein-equivalent concentration, M; 59,000 tested, 0.91% active; in the data active = max fluorescein-equivalent concentration above about 10 nM; inconclusive = between about 1.1 nM and that limit
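Compounds were pin-transferred into 100 mM Tris buffer, pH 8.0, and incubated 15 min at room temperature. Fluorescence was read at 480 nm excitation/540 nm emission. Signals were normalized to an on-plate six-point fluorescein standard curve as dye-equivalent concentration.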
A488 autofl – qHTS Assay for Spectroscopic Profiling in A488 Spectral Region. compound autofluorescence, A488 spectral region, dye equivalency; Compound Type: qHTS ECL - MLSMR. AID 591, 2007. max dye equivalency, M. 59,000 tested, 0.1% active
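Compound autofluorescence was read in 100 mM Tris pH 8.0 after 15 min at room temperature, ex 480 nm/em 540 nm. Intensities were converted to A488 dye-equivalent concentration using an on-plate six-point A488 standard curve.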
An asterisk follows results filed as active; i = inactive; ? = inconclusive. Rows were chosen to be rich in hits. Some 0.95% of all compounds tested hit in one or more screens of this group. Unless noted, the rule behind the calls is not given here.

SMILES | Rhodamine fluor | Resorufin fluor | Texas Red fluor | A647 fluor | Fluorescein fluor | A488 autofl
CC1(C)Cc2c(c(-c3ccco3)[nH]c(=O)c2C#N)CS1 | i | i | ? | 6.1e-09 | 8.7e-08M* | ?
COc1cc2c(cc1OC)CN(C(=O)CSc1nc(N)c(C#N)cc1C#N)CC2 | i | i | ? | 1.5e-09 | 1.9e-08M* | i
NC1=CC(=O)c2cccc3cccc1c23 | i | i | i | 2.6e-08 | 3.6e-08M* | ?
CCN1C(=S)SC(=O)C1=C1C=C(C)N(Cc2ccco2)C(C)=C1 | i | i | ? | 4.7e-09 | ? | i
Cc1cc(-c2nnc(-c3cc4ccccc4oc3=O)o2)c(C)n1-c1ccccc1 | i | i | i | 1e-09 | i | i
COc1ccc(N=c2oc3cc(O)ccc3cc2C(=O)NCC2CCCO2)cc1 (centres undefined) | i | i | i | 1.4e-09 | i | i
O=c1cnc2cncnc2n1Cc1ccccc1Cl | i | i | i | 2.5e-08 | i | i
O=C(c1ccccc1C(=O)N1CCN(c2ccccc2)CC1)N1CCN(c2ccccc2)CC1 | i | i | i | 1.3e-08 | 1.5e-08M* | i
CN(C)c1ncc2nc(-c3cccs3)c(=O)n(C3CC3)c2n1 | i | i | i | 1.4e-08 | 1.5e-08M* | i
Cn1ncc(N=Cc2ccccc2O)c1C(=O)Nc1ccccc1 | i | i | i | 7.6e-08 | i | i
COc1ccc(N=c2oc3cc(O)ccc3cc2C(=O)NCC2CCCO2)c(OC)c1 (centres undefined) | i | i | i | 2.6e-08 | 1.4e-08M* | i
O=S(=O)(Nc1nc2ccccc2[nH]1)c1ccccc1 | i | i | i | 7.5e-09 | 2.2e-08M* | i
Nc1ccc(C(=O)O)c(O)c1 | i | i | i | 1e-09 | ? | i
COc1ccccc1CN1CCCC2(CCN(C(C)=O)CC2)C1 | i | i | i | 1.9e-08 | ? | i
CCOc1ccc2nc(NS(=O)(=O)c3ccc4c(c3)n(C)c(=O)n4C)sc2c1 | i | i | i | 1e-09 | 1.2e-08M* | i
COc1[nH]c(/N=C/c2ccccc2)c(C#N)c1C#N | ? | ? | ? | 8e-09 | 3.6e-08M* | ?
CC1=CC(=O)c2ccccc2C1=O | i | i | i | 3.8e-08 | ? | i
C=CCOn1c(=O)c(-c2cc3ccccc3o2)[n+]([O-])c2ccccc21 | i | i | i | 2.2e-08 | 1.9e-08M* | i
O=C(O)c1ccc(C2CCCCC2)cn1 | i | i | i | 3.3e-08 | i | i
c1csc(CNc2ccnc(-c3ccoc3)n2)c1 | i | i | i | 6.7e-09 | i | i
COc1ccccc1CNC(=O)Cn1nnc(-c2ccncc2)n1 | i | i | i | 4.7e-09 | i | i
C=CCOC(=O)C(C#N)c1nc2ccccc2nc1N1CCN(Cc2ccc3c(c2)OCO3)CC1 (centres undefined) | i | i | i | 1e-09 | 1.2e-08M* | i
Cc1ccc(-c2c3c(=O)n(C)c(=O)n(C)c3c3nnc4ccccc4n23)cc1 | i | i | i | 9e-09 | 1.1e-07M* | ?
CCN(CC)c1ccc2c(c1)OC(N)=C(C#N)C2c1cccnc1 (centres undefined) | i | i | i | 1.3e-08 | 4.8e-08M* | ?

High-throughput results from PubChem BioAssay.
